{"source": "the supplement of paper PMC8183993", "note": "Values joined by “and” are separate entries in the source; they are usually repeats but may differ in a detail not shown here. Equal entries are not always repeated. Structures can show the parent of a compound that is named as a salt. ± gives the standard deviation of the averaged measurements. The full ranking holds about 3,200 compounds; the median of “nuclei count (viability) relative to DMSO” is about 99, and the lowest 2% start at about 16. The sample as a whole holds a higher share of the lowest values than the screen did."}
{"tested_on": "U2OS", "assay": "nuclei count (viability) relative to DMSO (% of DMSO); higher = more viable cells", "conditions": "10 µM; 24 h", "procedure": "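Primary image-based screen in U2OS cells: compounds at 10 uM for 24 h, then a 1 h o-propargyl-puromycin (OPP) pulse, click labelling, and high-throughput microscopy. Mean cytoplasmic OPP intensity and nuclei count were normalised to DMSO wells within each plate (DMSO = 100) and averaged over triplicate plates.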"}
{"smiles": "N[C@@H](CS(=O)O)C(=O)O", "note": "[L-Cysteinesulfinic acid]", "nuclei count": 102}
{"smiles": "CC1=NN(c2ccc(C)c(C)c2)C(=O)/C1=N\\Nc1cccc(-c2cccc(C(=O)O)c2)c1O", "nuclei count": 98.3}
{"smiles": "C=CC(=O)Nc1cccc(Oc2nc(Nc3ccc(N4CCN(C)CC4)cc3OC)ncc2Cl)c1", "nuclei count": 107}
{"smiles": "C=CC(=O)Nc1cccc(Nc2nc(Nc3ccc(Oc4ccnc(C(=O)NC)c4)cc3)ncc2F)c1", "nuclei count": 63.4}
{"smiles": "C=CC(=O)Nc1cccc(Oc2nc(Nc3ccc(N4CCN(C)CC4)cc3)ncc2Cl)c1", "nuclei count": 6.24}
{"smiles": "CCC(=O)Nc1cccc(Oc2nc(Nc3ccc(N4CCN(C)CC4)cc3OC)ncc2Cl)c1", "nuclei count": 94.6}
{"smiles": "C=CC(=O)Nc1ccc2ncnc(Nc3cccc(Br)c3)c2c1", "nuclei count": "79.2 ± 4.8"}
{"smiles": "C=CC(=O)Nc1cccc(Sc2nc(Nc3ccc(N4CCN(C)CC4)cc3)ncc2Cl)c1", "nuclei count": 13.6}
{"smiles": "NC1CCN(c2cccc(Cl)n2)CC1", "nuclei count": 103}
{"smiles": "COC(=O)C1=C(C)NC(C)=C(C(=O)NCCCN2CCC(c3ccccc3)(c3ccccc3)CC2)C1c1ccc([N+](=O)[O-])cc1", "note": "(configuration not stated)", "nuclei count": 55.1}
{"smiles": "O=C(O)CCc1ccc(NCc2cccc(Oc3ccccc3)c2)cc1", "nuclei count": 90.2}
{"smiles": "COC(C)(C)CCCC(C)C/C=C/C(C)=C/C(=O)O", "note": "(configuration not stated) [Methoprene acid]", "nuclei count": 105}
{"smiles": "COc1ccc(CN2C(=O)C(=O)c3cc(OC(F)(F)F)ccc32)cc1", "nuclei count": 17.3}
{"smiles": "O=[N+]([O-])c1ccc2c(c1)S(=O)(=O)C=C2", "note": "[Stattic]", "nuclei count": 14.1}
{"smiles": "O=C1Nc2ccc([N+](=O)[O-])cc2C1=O", "note": "[5-Nitroisatin]", "nuclei count": 99}
{"smiles": "CS(=O)(=O)Nc1ccc([N+](=O)[O-])cc1Oc1ccccc1", "note": "[Nimesulide]", "nuclei count": "103 ± 6.9"}
{"smiles": "CCCC[P+](CCCC)(CCCC)Cc1ccc(NC(=O)C(Cc2ccc3ccccc3c2)NC(=NC2CCCCC2)NC2CCCCC2)cc1", "note": "(configuration not stated)", "nuclei count": 94.1}
{"smiles": "CC(C)C[C@H](NC(=O)[C@@H](O)[C@H](N)Cc1ccccc1)C(=O)O", "note": "[Bestatin]", "nuclei count": 94.4}
{"smiles": "CC(C)C[C@H](NC(=O)[C@H](Cc1ccccc1)NC(=O)c1cnccn1)B(O)O", "note": "[Bortezomib (Velcade)]", "nuclei count": 7.65}
{"smiles": "Nc1nc(NCCc2ccc(O)cc2)nc2nc(-c3ccco3)nn12", "nuclei count": 114}
{"smiles": "CCCOc1ccn2c(C(C)=O)cc(-c3ccccc3S(C)(=O)=O)c2c1", "nuclei count": 96.4}
{"smiles": "Cc1cc(=O)n(C)c2cc(N3C(=O)CC[C@H](NS(=O)(=O)CC(C)C)[C@H]3c3ccc(Cl)cc3)ccc12", "nuclei count": 104}
{"smiles": "COCCCN1CCC(NC(=O)c2cc(Cl)c(N)c3c2OCC3)CC1", "note": "[Prucalopride]", "nuclei count": 103}
{"smiles": "O=c1[nH]nc(Sc2ncc([N+](=O)[O-])s2)n1-c1ccc2c(c1)OCCO2", "nuclei count": "6.42 ± 2.8"}
{"smiles": "O=C1NCCN1c1ncc([N+](=O)[O-])s1", "note": "[Niridazole]", "nuclei count": 90.4}
{"smiles": "O=c1nc2ccccc2c2n1CC(CN1CCN(c3ccccc3)CC1)N2", "note": "(configuration not stated)", "nuclei count": 100}
{"smiles": "COc1cc2c(cc1OC)CN(CCc1ccc(NC(=O)c3cc(OC)c(OC)cc3NC(=O)c3cnc4ccccc4c3)cc1)CC2", "note": "[Tariquidar]", "nuclei count": 96.8}
{"smiles": "CCCCC/C=C/C=C1/C(=O)C=C[C@@H]1C/C=C\\CCCC(=O)O", "note": "[15-Deoxy-D12,14-prostaglandin J2]", "nuclei count": 85.6}
{"smiles": "O=C(Nc1ccccc1-c1cn2c(CN3CCNCC3)csc2n1)c1cnc2ccccc2n1", "nuclei count": 12.2}
{"smiles": "O=[N+]([O-])c1cccc2c(Br)[nH]nc12", "note": "[3-Bromo-7-nitroindazole]", "nuclei count": 102}
{"smiles": "CCC(=O)OCN1C(=O)C=CC1=O", "nuclei count": 109}
{"smiles": "CN(CCOc1ccc(-c2ccc3c(c2)OCO3)cc1C(C)(C)C)CC(=O)O", "nuclei count": 98}
{"smiles": "COC[C@H](NC(=O)c1cnc(C)s1)C(=O)N[C@@H](COC)C(=O)N[C@@H](Cc1ccccc1)C(=O)[C@@]1(C)CO1", "note": "[Oprozomib (ONX 0912)]", "nuclei count": 11.1}
{"smiles": "COC(=O)[C@H](Cc1ccccc1)NC(=O)[C@@H](N)CC(=O)O", "note": "[Aspartame]", "nuclei count": 108}
{"smiles": "O=C(CCc1ccc(O)cc1)c1c(O)cc(O)cc1O[C@@H]1O[C@H](CO)[C@@H](O)[C@H](O)[C@H]1O", "note": "[Phlorizin (Phloridzin)]", "nuclei count": 82.5}
{"smiles": "Oc1cc2c(c(Cl)c1O)CCNCC2c1ccccc1", "note": "(configuration not stated)", "nuclei count": 91.2}
{"smiles": "O=C1CCc2c(ccc3ccccc23)O1", "note": "[Splitomicin]", "nuclei count": "104 ± 5.1"}
{"smiles": "CC(C)C[C@@H](C=O)NC(=O)[C@H](CC(C)C)NC(=O)[C@H](CC(C)C)NC(=O)OCc1ccccc1", "nuclei count": "10.9 and 7.59"}
{"smiles": "CC(NC(=O)C(Cc1ccccc1)NC(=O)OCc1ccccc1)C(=O)CF", "note": "(configuration not stated)", "nuclei count": 95}
{"smiles": "CCCC[C@@H](C=O)NC(=O)[C@H](CC(C)C)NC(=O)OCc1ccccc1", "note": "[Calpeptin]", "nuclei count": "102 ± 1.9"}
{"smiles": "CC1C(=O)OC2C(O)C34C5CC(C(C)(C)C)C36C(OC(=O)C6O)OC4(C(=O)O5)C12O", "note": "(configuration not stated) [Ginkgolide B]", "nuclei count": 95}
{"smiles": "NCCCCCc1c[nH]cn1", "note": "[Impentamine dihydrobromide]", "nuclei count": 90.5}
{"smiles": "CN(Cc1ccccc1)C(=O)[C@H](Cc1ccc2ccccc2c1)NC(=O)[C@@H]1CCCN1C(=O)Nc1ccccc1[N+](=O)[O-]", "nuclei count": 100}
{"smiles": "OC(c1cc(C(F)(F)F)nc2c(C(F)(F)F)cccc12)C1CCCCN1", "note": "(configuration not stated) [Mefloquine hydrochloride]", "nuclei count": 10.7}
{"smiles": "Oc1ccc(OC2CCCCO2)cc1", "note": "(configuration not stated) [Deoxyarbutin]", "nuclei count": 91.1}
{"smiles": "COC(=O)[C@@H]1CC2=CC(=O)CC[C@]2(C)[C@@]23O[C@@H]2C[C@@]2(C)[C@@H](CC[C@@]24CCC(=O)O4)[C@H]13", "note": "[Eplerenone]", "nuclei count": "104 ± 3.6"}
{"smiles": "Cc1cc(Nc2ncc(Cl)c(Nc3ccccc3S(=O)(=O)C(C)C)n2)c(OC(C)C)cc1C1CCNCC1", "note": "[Ceritinib (LDK378)]", "nuclei count": 14.7}
{"smiles": "CC(C)Oc1cc(Nc2nc(N[C@@H](C)c3ccc(F)cn3)ncc2Cl)n[nH]1", "nuclei count": 52.7}
{"smiles": "Cc1cccc(C)c1NC(=O)C[N+](C)(C)C", "nuclei count": 106}
{"smiles": "CCn1nnc2c(N3CCOCC3)nc(-c3ccc(NC(=O)Nc4ccc(C(=O)N5CCN(C)CC5)cc4)cc3)nc21", "nuclei count": 77.7}
{"smiles": "CC(C)c1ccc(Cn2ccc3c4c(N)nc(NC5CC5)nc4ccc32)cc1", "nuclei count": 29.3}
{"smiles": "Cc1c(NC(=O)N2CCOCC2)ccc2c1c1ccccc1n2C(C)C", "nuclei count": 94.6}
{"smiles": "CC(C)C[C@H](NC(=O)CNC(=O)c1cc(Cl)ccc1Cl)B1OC(=O)C(CC(=O)O)(CC(=O)O)O1", "nuclei count": 11.6}
{"smiles": "CC(C)C[C@H](NC(=O)CNC(=O)c1cc(Cl)ccc1Cl)B(O)O", "nuclei count": 9.55}
{"smiles": "CC(C)C[C@H](NC(=O)[C@H](CCC(=O)O)NC(=O)CNC(=O)c1ccc(/C=C/C(=O)O)cc1)C(N)=O", "nuclei count": 97.5}
{"smiles": "N=C(N)c1ccc(N2CCN(C3CCN(CC(=O)O)CC3)CC2)cc1", "nuclei count": 104}
{"smiles": "CCCC(=O)[O-].[Na+]", "note": "[Sodium butyrate]", "nuclei count": 89.2}
{"smiles": "CC1=C(/C=C/C(C)=C/C=C/C(C)=C/C(=O)O)C(C)(C)CCC1O", "note": "(configuration not stated) [4-Hydroxyretinoic acid]", "nuclei count": 101}
{"smiles": "NC(C(=O)O)c1ccc(C(=O)O)c(C(=O)O)c1", "note": "(racemic)", "nuclei count": 102}
{"smiles": "COc1cccc(-c2cc(NCc3ccc4c(c3)OCO4)nc(N)n2)c1", "nuclei count": 19.1}
{"smiles": "CC(C)[C@H]1c2ccc(F)cc2CC[C@@]1(CCN(C)CCCc1nc2ccccc2[nH]1)OC(=O)C1CC1", "note": "[NNC 55-0396 dihydrochloride]", "nuclei count": 10.5}
{"smiles": "COCC(=O)O[C@]1(CCN(C)CCCc2nc3ccccc3[nH]2)CCc2cc(F)ccc2[C@@H]1C(C)C", "note": "[Mibefradil dihydrochloride]", "nuclei count": 81.7}
{"smiles": "CC(C)c1ccc(NC(=O)Cn2cnc3c2c(=O)n(C)c(=O)n3C)cc1", "nuclei count": 103}
{"smiles": "COc1cc2c(NC3CCN(C(C)C)CC3)nc(N3CCC(F)(F)CC3)nc2cc1OCCCN1CCCC1", "nuclei count": 50.6}
{"smiles": "C[C@@H]1CN(CCCn2c3ccccc3c3ccccc32)C[C@H](C)N1", "note": "[Rimcazole dihydrochloride]", "nuclei count": 80}
{"smiles": "CCN(CCO)CCCC(C)Nc1ccnc2cc(Cl)ccc12", "note": "(configuration not stated) [Hydroxychloroquine sulfate]", "nuclei count": 96.1}
{"smiles": "CCN(CCO)CCCC(C)Nc1ccnc2cc(Cl)ccc12", "note": "(configuration not stated) [Hydroxychloroquine]", "nuclei count": 85.7}
{"smiles": "CCN(CC)CCCC(C)Nc1ccnc2cc(Cl)ccc12", "note": "(configuration not stated) [Chloroquine]", "nuclei count": 96.6}
{"smiles": "CCN(CC)CCCC(C)Nc1c2ccc(Cl)cc2nc2ccc(OC)cc12", "note": "(configuration not stated) [Quinacrine dihydrochloride dihydrate]", "nuclei count": 12.9}
{"smiles": "CCN(CC)CCCC(C)Nc1ccnc2cc(Cl)ccc12", "note": "(configuration not stated) [Chloroquine diphosphate]", "nuclei count": 103}
{"smiles": "CC1=CC(=O)C(C(C)C)=CC1=O", "note": "[Thymoquinone]", "nuclei count": 103}
{"smiles": "COc1ccc(CCN(C)CCCOc2ccc(S(=O)(=O)c3c(C(C)C)n(C)c4ccccc34)cc2)cc1OC", "nuclei count": 47.5}
{"smiles": "C1CCC(C(CC2CCCCN2)C2CCCCC2)CC1", "note": "(configuration not stated) [Perhexiline maleate]", "nuclei count": 5.66}
{"smiles": "COc1cc(-c2cn(C)c(=O)c3cnccc23)c(OC)cc1CN(C)C", "nuclei count": 110}
{"smiles": "Cc1ccc(-n2nc(C(C)(C)C)cc2NC(=O)Nc2ccc(OCCN3CCOCC3)c3ccccc23)cc1", "note": "[BIRB 796 (Doramapimod)]", "nuclei count": 94.7}
{"smiles": "COc1ccc(NC(=O)c2ccc(-c3ccc(-c4noc(C)n4)cc3C)cc2)cc1OCCN(C)C", "nuclei count": 100}
{"smiles": "C[n+]1cc2c3c(ccc2c2ccc4cc5c(cc4c21)OCO5)OCO3", "note": "[Sanguinarine chloride]", "nuclei count": 12}
{"smiles": "COc1ccc2cc3[n+](cc2c1OC)CCc1cc2c(cc1-3)OCO2", "note": "[Berberine HCl]", "nuclei count": 98.6}
{"smiles": "Cc1[nH]c2ccccc2c1C(Nc1ccccn1)c1ccc(Cl)cc1", "note": "(configuration not stated)", "nuclei count": 93.9}
{"smiles": "CC[N+](C)(CC)CC(=O)Nc1c(C)cccc1C", "note": "[N-Methyllidocaine iodide]", "nuclei count": 98.4}
{"smiles": "CC1=C(C(=O)OCCN(Cc2ccccc2)c2ccccc2)C(c2cccc([N+](=O)[O-])c2)C(P2(=O)OCC(C)(C)CO2)=C(C)N1", "note": "(configuration not stated) [Efonidipine hydrochloride monoethanolate]", "nuclei count": 99.9}
{"smiles": "COc1cc(NC(C)CCCN)c2ncccc2c1", "note": "(configuration not stated) [Primaquine diphosphate]", "nuclei count": 15.7}
